Molecules are shown by their SMILES. Where a name gives a salt, the structure may show the parent alone. Out of some 1,700 compounds screened, about 15 (0.9%) showed activity. The list comes from a sample in which actives are over-represented; it also holds similar structures and randomly drawn compounds. Unmarked numbers belong to inactive results.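 How the source made its calls: active = infection cut by 80% or more with cell growth above 90% in both runs; inactive = the rest.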

This experiment has as its system HSV-1 strain 17 YFP-ICP4 in A549. Description: HSV-1 infection relative to DMSO (ICP4-YFP per H2B-RFP signal); higher = more viral infection (less antiviral activity), active = hit call of the paper. Conditions: 10 µM; 48 h; MOI: 0.1. As for the experimental part:
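Selleck FDA-approved library (L1300) screened in duplicate at 10 µM on A549 H2B-mRuby cells in 384-well plates, infected with HSV-1 strain 17 YFP-ICP4 at MOI 0.1 one hour before drug addition. Imaged after 2 days at 37°C. Cell growth (H2B-RFP) and infection (ICP4-YFP) are expressed as % of DMSO-treated wells. Hits: growth >90% and infection <20% of DMSO.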
For the compound `CO/N=C(\C(=O)N[C@@H]1C(=O)N2C(C(=O)[O-])=C(C[N+]3(C)CCCC3)CS[C@H]12)c1csc(N)n1` [Cefepime Dihydrochloride Monohydrate], the HSV-1 infection is 98%.
Regarding `CCCc1nc(C(C)(C)O)c(C(=O)O)n1Cc1ccc(-c2ccccc2-c2nnn[nH]2)cc1` [Olmesartan], the HSV-1 infection is 114%.
For `C[C@H](Nc1ncnc2nc[nH]c12)c1cc2cccc(Cl)c2c(=O)n1-c1ccccc1` [Duvelisib (IPI-145, INK1197)] the value was 69.2%; for `CSCC[C@H](NC(=O)[C@H](CC(C)C)NC(=O)[C@H](Cc1c[nH]c2ccccc12)NC(=O)[C@H](CCC(N)=O)NC(=O)[C@@H](NC(=O)[C@H](Cc1ccccc1)NC(=O)[C@H](CC(=O)O)NC(=O)[C@H](CCC(N)=O)NC(=O)[C@H](C)NC(=O)[C@H](CCCNC(=N)N)NC(=O)[C@H](CCCNC(=N)N)NC(=O)[C@H](CO)NC(=O)[C@H](CC(=O)O)NC(=O)[C@H](CC(C)C)NC(=O)[C@H](Cc1ccc(O)cc1)NC(=O)[C@H](CCCCN)NC(=O)[C@H](CO)NC(=O)[C@H](Cc1ccc(O)cc1)NC(=O)[C@H](CC(=O)O)NC(=O)[C@H](CO)NC(=O)[C@@H](NC(=O)[C@H](Cc1ccccc1)NC(=O)[C@@H](NC(=O)CNC(=O)[C@H](CCC(N)=O)NC(=O)[C@H](CO)NC(=O)[C@@H](N)Cc1cnc[nH]1)[C@@H](C)O)[C@@H](C)O)C(C)C)C(=O)N[C@@H](CC(N)=O)C(=O)N[C@H](C(=O)O)[C@@H](C)O` [Glucagon HCl], 99.3%.
With `COc1cc(CNC(=O)CCCCC=CC(C)C)ccc1O` [Capsaicin(Vanilloid)], the HSV-1 infection is 86.2%.
As for `CC1(C)CCC(CN2CCN(c3ccc(C(=O)NS(=O)(=O)c4ccc(NCC5CCOCC5)c([N+](=O)[O-])c4)c(Oc4cnc5[nH]ccc5c4)c3)CC2)=C(c2ccc(Cl)cc2)C1` [Venetoclax (ABT-199, GDC-0199)], the figure is 96%.
For `CC(O)c1ccc(S(=O)(=O)NC(=O)NC2CCCCC2)cc1` (configuration not stated) [Hydroxyhexamide] the value was 94.9%; for `COc1ccc2c(O[C@@H]3C[C@H]4C(=O)N[C@]5(C(=O)NS(=O)(=O)C6CC6)C[C@H]5/C=C\CCCCN(C)C(=O)[C@@H]4C3)cc(-c3nc(C(C)C)cs3)nc2c1C` [Simeprevir], 84.7%.
As for `COc1cc(C(=O)O)ccc1NC(=O)[C@@H]1N[C@@H](CC(C)(C)C)[C@](C#N)(c2ccc(Cl)cc2F)[C@H]1c1cccc(Cl)c1F` [Idasanutlin (RG-7388)], the figure is 101%.
Take `O=c1[nH]c2ccccc2n1CCN1CCN(c2cccc(C(F)(F)F)c2)CC1` [Flibanserin]: the HSV-1 infection was 89.9%.
As for `CC(C)(Oc1ccc(Cl)cc1)C(=O)OCCOC(=O)c1cccnc1` [Etofibrate], the figure is 109%; as for `NCCCC[C@H](NC(=O)[C@@H]1CCCN1C(=O)[C@@H]1CSSC[C@H](NC(=O)CNC(=O)CNC(=O)CN)C(=O)N[C@@H](Cc2ccc(O)cc2)C(=O)N[C@@H](Cc2ccccc2)C(=O)N[C@@H](CCC(N)=O)C(=O)N[C@@H](CC(N)=O)C(=O)N1)C(=O)NCC(N)=O` [Terlipressin Acetate], 110%.
On to `CCOc1ccc(Cc2cc([C@@H]3O[C@H](SC)[C@@H](O)[C@H](O)[C@H]3O)ccc2Cl)cc1` [Sotagliflozin (LX4211)], for which the HSV-1 infection is 111%.
For `CCCCCCCCCC(=O)N[C@H]1[C@H](Oc2c3cc4cc2Oc2ccc(cc2Cl)[C@@H](O[C@@H]2O[C@H](CO)[C@@H](O)[C@H](O)[C@H]2NC(C)=O)[C@@H]2NC(=O)[C@H](NC(=O)[C@@H]4NC(=O)[C@H]4NC(=O)[C@@H](Cc5ccc(c(Cl)c5)O3)NC(=O)[C@H](N)c3ccc(O)c(c3)Oc3cc(O)cc4c3)c3ccc(O)c(c3)-c3c(OC4O[C@H](CO)[C@@H](O)[C@H](O)[C@@H]4O)cc(O)cc3[C@@H](C(=O)O)NC2=O)O[C@H](CO)[C@@H](O)[C@@H]1O` (some centres not stated) [Teicoplanin] the value was 89%.
As to `CN(C)Cc1ccc(S(=O)(=O)n2ccc(/C=C/C(=O)NO)c2)cc1` [Resminostat], the HSV-1 infection is 64.2%.
Regarding `C1=N/C2=N/c3ccc(OCCN4CCCC4)c(c3)COC/C=C/COCc3cccc(c3)C(=C1)N2` [Pacritinib (SB1518)], the HSV-1 infection is 22.2%.
As for `COc1ccc(CN(C(=O)[C@@H](N)Cc2c(C)cc(C(N)=O)cc2C)[C@@H](C)c2ncc(-c3ccccc3)[nH]2)cc1C(=O)O` [Eluxadoline], the HSV-1 infection was 97.4%.
Regarding `O=C(NC[C@H]1CN(c2ccc(N3CCOCC3=O)cc2)C(=O)O1)c1ccc(Cl)s1` [Rivaroxaban], the HSV-1 infection was 110%.
For `N.N.O=C([O-])C[O-].[Pt+2]` [Nedaplatin] the value was 87%.
As for `N#C[C@@H]1CCCN1C(=O)CNC12CC3CC(CC(O)(C3)C1)C2` [Vildagliptin (LAF-237)], the figure is 103%; as for `O[C@@H](COc1cccc2ncccc12)CN1CCN(C2c3ccccc3[C@@H]3[C@H](c4ccccc42)C3(F)F)CC1` (some centres not stated), 75.2%; as for `CC[C@@H]1C(=O)N(C)c2cnc(Nc3ccc(C(=O)N[C@H]4CC[C@H](N5CCN(CC6CC6)CC5)CC4)cc3OC)nc2N1C(C)C` [Volasertib (BI 6727)], 29.3%.
As for `CO[C@@]1(NC(=O)CSC[C@@H](N)C(=O)O)C(=O)N2C(C(=O)O)=C(CSc3nnnn3C)CS[C@@H]21` [Cefminox Sodium], the figure is 110%.
Take `Cc1cc(C)c2c(c1)[C@@H](N(Cc1cc(C(F)(F)F)cc(C(F)(F)F)c1)c1nnn(C)n1)CCCN2C[C@H]1CC[C@H](C(=O)O)CC1`: the HSV-1 infection is 88.1%.
As for `C#CCN[C@@H]1CCc2ccccc21` [Rasagiline Mesylate], the HSV-1 infection is 98.1%.
As for `C[C@H]1CN(C[C@H](Cc2ccccc2)C(=O)NCC(=O)O)CC[C@@]1(C)c1cccc(O)c1` [Alvimopan dihydrate], the figure is 104%.
As for `CN1CCN(CCOc2cc(OC3CCOCC3)c3c(Nc4c(Cl)ccc5c4OCO5)ncnc3c2)CC1` [Saracatinib (AZD0530)], the figure is 38.7%.

For the origin of these results see the supplement of paper PMC11537057.
